# Reference: PubChem BioAssay (EPA / NIEHS)
# Records with an inconclusive call do not appear. Some compounds were tested as several samples or in several runs, with calls that do not always agree. The source made the active and inactive calls. The calls were made as follows, unless noted: active = hit-call score of the fitted dose curve at least 0.9, where 1 is the maximum; inconclusive = response in the unintended direction; inactive = score below 0.9.
# Tests used:
# [1] = molecular target: human Peroxisome Proliferator-activated Receptor alpha (PPARa), PPARA (gene 5465) (UniProt Q07869); test: ATG_PPARa_TRANS: Attagene TRANS-FACTORIAL HepG2 Assay for human Peroxisome Proliferator-activated Receptor alpha (PPARa) (AID 2283001)
# Summary of the method: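 Gain-of-signal endpoint: reporter mRNA induction relative to DMSO, detected by fluorescent RT-PCR and capillary electrophoresis. HepG2 cells transiently carried GAL4-UAS-driven reporter units plus NR-Gal4 fusion; exposure lasted 24 h.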
# [2] = read-out: Intercellular Adhesion Molecule 1 (ICAM1), ICAM1 (gene 3383); test: BSK_3C_ICAM1: BioMAP Diversity Plus: 3C Assay for Intercellular Adhesion Molecule 1 (ICAM1) Biomarker Activity (AID 2283003; active = hit-call score of the fitted dose curve at least 0.9, where 1 is the maximum; inactive = score below 0.9); conditions: primary human endothelial cells (HUVEC); actives raise or lower the signal
# Summary of the method: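 ICAM-1 levels measured by ELISA after HUVEC cultures in the 3C system had been dosed for 24 h. Gain or loss of signal relative to DMSO was fitted in both directions.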
# [3] = BSK_3C_Proliferation: Cell Proliferation Assessment in the BioMAP Diversity Plus: 3C Assay (AID 2283006; active = hit-call score of the fitted dose curve at least 0.9, where 1 is the maximum; inactive = score below 0.9;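 as to AC50: potency may reflect either rise or fall in cell number versus DMSO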); conditions: primary human endothelial cells (HUVEC)
# Summary of the method: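 Read-out is total protein by SRB absorbance at 560 nm, taken as a proxy for relative cell number. Primary human umbilical vein endothelium cultured below confluence was dosed for 48 h, TCA-fixed and SRB-stained; curves were fitted bidirectionally versus DMSO.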
# [4] = molecular target: Peroxisome proliferator-activated receptor gamma (Homo sapiens) (UniProt P37231); test: ATG_PPARg_TRANS: Attagene TRANS-FACTORIAL HepG2 Assay for human Peroxisome Proliferator-activated Receptor-gamma (PPARg) (AID 2283007)
# Summary of the method: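 A TRANS-format multiplexed reporter assay measures activity of an exogenous chimeric NR-Gal4 protein in HepG2 cells. After 24 h of chemical exposure, reporter transcripts are amplified, fluorescently labelled and sized by capillary electrophoresis, with gain of signal scored against DMSO.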
# [5] = molecular target: Nuclear receptor subfamily 1 group I member 2 (Homo sapiens) (UniProt O75469); test: ATG_PXR_TRANS: Attagene TRANS-FACTORIAL HepG2 Assay for human Pregnane X Receptor (PXR) (AID 2283008)
# Summary of the method: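 Read-out is fluorescence of labelled reporter cDNA fragments separated by capillary electrophoresis after RT-PCR and HpaI digestion. Source: HepG2 cells carrying PXR-GAL4/UAS reporter constructs, treated 24 h; activity fitted upward relative to DMSO.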
# [6] = molecular target: human Retinoid X Receptor beta (RXRb), RXRB (gene 6257) (UniProt P28702); test: ATG_RXRb_TRANS: Attagene TRANS-FACTORIAL HepG2 Assay for human Retinoid X Receptor beta (RXRb) (AID 2283013)
# Summary of the method: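 Transfect HepG2 with GAL4-UAS multi-reporter constructs (chimeric NR-Gal4, TRANS format); dose compound 24 h; isolate RNA, RT-PCR, FAM primer extension, HpaI digest; quantify by capillary electrophoresis; positive direction vs DMSO.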
# [7] = molecular target: human Thyroid Receptor alpha (THRa1), THRA (gene 7067) (UniProt P10827); test: ATG_THRa1_TRANS: Attagene TRANS-FACTORIAL HepG2 Assay for human Thyroid Receptor alpha (THRa1) (AID 2283014)
# Summary of the method: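 HepG2 cells transiently transfected with multiplexed GAL4-UAS reporter units for exogenous chimeric THRa1-Gal4; reporter mRNA measured 24 h after dosing by RT-PCR, 6-FAM labelling, HpaI digestion and capillary electrophoresis. Gain-of-signal fitted versus DMSO baseline.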
# [8] = read-out: E-selectin (Homo sapiens) (UniProt P16581); test: BSK_3C_Eselectin: BioMAP Diversity Plus: 3C Assay for Eselectin Biomarker Activity (AID 2283015; active = hit-call score of the fitted dose curve at least 0.9, where 1 is the maximum; inactive = score below 0.9;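 as to outcome: cell surface E-selectin protein quantified by ELISA 24 h after dosing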); conditions: primary human endothelial cells (HUVEC); actives raise or lower the signal
# Summary of the method: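 Primary human umbilical vein endothelial cells (3C system) were dosed with chemical and cell-surface E-selectin measured by ELISA 24 h later. Bidirectional curve fitting used DMSO as negative control and baseline.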
# [9] = read-out: Interleukin-1 alpha (IL1a), IL1A (gene 3552); test: BSK_BE3C_IL1a: BioMAP Diversity Plus: BE3C Assay for Interleukin-1 alpha (IL1a) Biomarker Activity (AID 2283016; active = hit-call score of the fitted dose curve at least 0.9, where 1 is the maximum; inactive = score below 0.9); conditions: primary human bronchial epithelial cells; actives raise or lower the signal
# Summary of the method: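 BE3C primary human bronchial epithelium; cpd 24 h; IL-1a by ELISA; bidirectional fit vs DMSO; parallel SRB (0.1% SRB, 10% TCA fix, 560 nm) for cytotoxicity.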
# [10] = read-out: Monocyte Chemoattractant Protein-1 (MCP1), CCL2 (gene 6347); test: BSK_4H_MCP1: BioMAP Diversity Plus: 4H Assay for Monocyte Chemoattractant Protein-1 (MCP1) Biomarker Activity (AID 2283018; active = hit-call score of the fitted dose curve at least 0.9, where 1 is the maximum; inactive = score below 0.9); conditions: primary human endothelial cells (HUVEC); actives raise or lower the signal
# Summary of the method: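 ELISA read-out of MCP-1 from human vascular endothelial primary cells taken at 24 hours after compound exposure. Activity was fitted in both directions relative to DMSO, which served as negative control.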
# [11] = read-out: Human Leukocyte Antigen - DR isotype (HLADR), HLA-DRA (gene 3122); test: BSK_3C_HLADR: BioMAP Diversity Plus: 3C Assay for Human Leukocyte Antigen - DR isotype (HLADR) Biomarker Activity (AID 2283019; active = hit-call score of the fitted dose curve at least 0.9, where 1 is the maximum; inactive = score below 0.9;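 also: ELISA of cell-surface HLA-DR on HUVEC 24 h after dosing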); conditions: primary human endothelial cells (HUVEC); actives raise or lower the signal
# Summary of the method: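 Primary human umbilical vein endothelial cells (3C system) were dosed with compound and cell-surface HLA-DR was quantified by ELISA at 24 h. Activity was fitted bidirectionally against DMSO as negative control and baseline.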
# [12] = read-out: Monokine induced gamma interferon (MIG), CXCL9 (gene 4283); test: BSK_3C_MIG: BioMAP Diversity Plus: 3C Assay for Monokine induced gamma interferon (MIG) Biomarker Activity (AID 2283021; active = hit-call score of the fitted dose curve at least 0.9, where 1 is the maximum; inactive = score below 0.9); conditions: primary human endothelial cells (HUVEC); actives raise or lower the signal
# Summary of the method: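 Read-out is ELISA detection of MIG on human umbilical vein endothelial cells, taken 24 h after dosing. Gain or loss of signal was scored relative to DMSO controls using bidirectional curve fitting.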
# [13] = molecular target: human Peroxisome Proliferator-activated Receptor delta (PPARd), PPARD (gene 5467) (UniProt Q03181); test: ATG_PPARd_TRANS: Attagene TRANS-FACTORIAL HepG2 Assay for human Peroxisome Proliferator-activated Receptor delta (PPARd) (AID 2283002)
# Summary of the method: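 Measured quantity: GAL4-UAS reporter transcript induction in HepG2 after 24 h chemical dosing, with NR-Gal4 chimeras supplied by transient transfection. Detection by RT-PCR and capillary electrophoresis; upward fit against DMSO.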
# [14] = molecular target: human Retinoic Acid Receptor gamma (RARg), RARG (gene 5916) (UniProt P13631); test: ATG_RARg_TRANS: Attagene TRANS-FACTORIAL HepG2 Assay for human Retinoic Acid Receptor gamma (RARg) (AID 2283009)
# Summary of the method: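 Transient transfection of HepG2 with multi-reporter constructs, then 24 h chemical treatment. Total RNA isolated, reverse-transcribed, PCR-amplified, fluorescently labelled and resolved by capillary electrophoresis; activity scored as mRNA induction versus DMSO.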
# [15] = molecular target: human RAR-related Orphan Receptor beta (RORb), RORB (gene 6096) (UniProt Q92753); test: ATG_RORb_TRANS: Attagene TRANS-FACTORIAL HepG2 Assay for human RAR-related Orphan Receptor beta (RORb) (AID 2283010)
# Summary of the method: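 Readout is reporter-gene mRNA induction, detected as fluorescence after RT-PCR and capillary electrophoresis, fitted for gain of signal against DMSO controls. Transiently transfected HepG2 liver cells carrying GAL4-UAS reporter constructs were treated for 24 hours.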
# [16] = molecular target: human RAR-related Orphan Receptor gamma (RORg), RORC (gene 6097) (UniProt P51449); test: ATG_RORg_TRANS: Attagene TRANS-FACTORIAL HepG2 Assay for human RAR-related Orphan Receptor gamma (RORg) (AID 2283011)
# Summary of the method: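 Readout: reporter transcript induction (RT-PCR, fluorescent primer extension, capillary electrophoresis) after 24 h compound exposure of transiently transfected HepG2 cells carrying a RORg-Gal4 chimera and GAL4-UAS reporters; DMSO served as baseline, with increasing signal fitted.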
# [17] = molecular target: Retinoic acid receptor RXR-alpha (Homo sapiens) (UniProt P19793); test: ATG_RXRa_TRANS: Attagene TRANS-FACTORIAL HepG2 Assay for human Retinoid X Receptor alpha (RXRa) (AID 2283012)
# Summary of the method: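 Transient transfection of human HepG2 with multiple GAL4-UAS reporter constructs; 24 h compound exposure; total RNA isolated, reverse-transcribed, PCR-amplified, 6-FAM labelled, HpaI-cut, resolved by capillary electrophoresis. Positive-direction fit versus DMSO.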
# [18] = molecular target: human Vitamin D Receptor (VDR), VDR (gene 7421) (UniProt P11473); test: ATG_VDR_TRANS: Attagene TRANS-FACTORIAL HepG2 Assay for human Vitamin D Receptor (VDR) (AID 2283022)
# Summary of the method: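 HepG2 cells were transiently transfected with multiple GAL4-UAS reporter units, so signal reflects exogenous chimeric receptor-Gal4 activity. After 24 h compound exposure, reporter mRNA was measured by RT-PCR, fluorescent labelling and capillary electrophoresis, fitted for gain of signal versus DMSO.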
# [19] = read-out: Interleukin-8 (IL8), CXCL8 (gene 3576); test: BSK_3C_IL8: BioMAP Diversity Plus: 3C Assay for Interleukin-8 (IL8) Biomarker Activity (AID 2283020; active = hit-call score of the fitted dose curve at least 0.9, where 1 is the maximum; inactive = score below 0.9); conditions: primary human endothelial cells (HUVEC); actives raise or lower the signal
# Summary of the method: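 ELISA read-out of IL-8 from human umbilical vein endothelium, measured 24 h after chemical dosing. Activity is expressed relative to DMSO negative control, with both increases and decreases fitted.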
# [20] = read-out: Monocyte Chemoattractant Protein-1 (MCP1), CCL2 (gene 6347); test: BSK_3C_MCP1: BioMAP Diversity Plus: 3C Assay for Monocyte Chemoattractant Protein-1 (MCP1) Biomarker Activity (AID 2283017; active = hit-call score of the fitted dose curve at least 0.9, where 1 is the maximum; inactive = score below 0.9); conditions: primary human endothelial cells (HUVEC); actives raise or lower the signal
# Summary of the method: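 Primary human umbilical vein endothelial cells (3C system) were exposed to test chemical for 24 h, after which MCP-1 was quantified by ELISA. Activity was fitted bidirectionally against DMSO as negative control and baseline.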
# Chain of human Retinoic Acid Receptor gamma (RARg), RARG (gene 5916) (P13631 whole entry, looked up): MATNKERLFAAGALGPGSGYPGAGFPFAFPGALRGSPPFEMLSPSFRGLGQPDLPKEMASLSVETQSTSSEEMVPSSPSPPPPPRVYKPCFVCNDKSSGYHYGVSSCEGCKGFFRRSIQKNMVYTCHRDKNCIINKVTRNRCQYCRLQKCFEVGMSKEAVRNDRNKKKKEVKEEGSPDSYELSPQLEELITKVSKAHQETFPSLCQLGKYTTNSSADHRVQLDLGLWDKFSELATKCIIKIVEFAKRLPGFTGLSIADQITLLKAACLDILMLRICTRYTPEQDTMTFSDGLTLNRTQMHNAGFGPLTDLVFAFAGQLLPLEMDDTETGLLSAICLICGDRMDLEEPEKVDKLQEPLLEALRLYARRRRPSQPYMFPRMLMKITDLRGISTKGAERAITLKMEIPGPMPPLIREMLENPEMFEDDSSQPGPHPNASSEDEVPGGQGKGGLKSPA
# Chain of Nuclear receptor subfamily 1 group I member 2 (Homo sapiens) (O75469 whole entry, looked up, the tested form may be a part): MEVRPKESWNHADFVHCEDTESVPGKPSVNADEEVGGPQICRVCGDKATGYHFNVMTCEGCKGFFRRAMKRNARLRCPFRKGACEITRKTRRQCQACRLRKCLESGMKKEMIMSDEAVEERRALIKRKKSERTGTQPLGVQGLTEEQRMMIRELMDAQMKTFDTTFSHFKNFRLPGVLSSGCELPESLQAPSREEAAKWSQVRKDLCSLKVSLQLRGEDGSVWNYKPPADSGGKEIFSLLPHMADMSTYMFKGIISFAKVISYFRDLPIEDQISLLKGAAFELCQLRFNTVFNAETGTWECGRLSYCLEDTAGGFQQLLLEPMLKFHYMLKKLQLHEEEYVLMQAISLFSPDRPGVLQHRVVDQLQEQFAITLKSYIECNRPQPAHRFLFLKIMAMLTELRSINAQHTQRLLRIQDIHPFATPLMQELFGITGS
# Chain of Retinoic acid receptor RXR-alpha (Homo sapiens) (P19793 whole entry, looked up, the tested form may be a part): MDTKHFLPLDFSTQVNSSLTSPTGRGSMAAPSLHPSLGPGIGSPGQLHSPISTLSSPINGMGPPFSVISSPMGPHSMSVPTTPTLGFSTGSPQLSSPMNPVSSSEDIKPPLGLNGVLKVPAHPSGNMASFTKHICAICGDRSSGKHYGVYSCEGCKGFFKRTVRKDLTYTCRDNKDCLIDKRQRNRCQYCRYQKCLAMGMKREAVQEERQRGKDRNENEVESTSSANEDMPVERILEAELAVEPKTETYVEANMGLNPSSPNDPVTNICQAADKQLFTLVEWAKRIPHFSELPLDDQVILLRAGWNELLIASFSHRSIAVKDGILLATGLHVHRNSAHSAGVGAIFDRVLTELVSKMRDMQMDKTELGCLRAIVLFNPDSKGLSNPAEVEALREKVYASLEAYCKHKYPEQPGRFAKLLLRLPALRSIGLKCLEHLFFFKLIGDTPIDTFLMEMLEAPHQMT
# Chain of human Vitamin D Receptor (VDR), VDR (gene 7421) (P11473 whole entry, looked up, the tested form may be a part): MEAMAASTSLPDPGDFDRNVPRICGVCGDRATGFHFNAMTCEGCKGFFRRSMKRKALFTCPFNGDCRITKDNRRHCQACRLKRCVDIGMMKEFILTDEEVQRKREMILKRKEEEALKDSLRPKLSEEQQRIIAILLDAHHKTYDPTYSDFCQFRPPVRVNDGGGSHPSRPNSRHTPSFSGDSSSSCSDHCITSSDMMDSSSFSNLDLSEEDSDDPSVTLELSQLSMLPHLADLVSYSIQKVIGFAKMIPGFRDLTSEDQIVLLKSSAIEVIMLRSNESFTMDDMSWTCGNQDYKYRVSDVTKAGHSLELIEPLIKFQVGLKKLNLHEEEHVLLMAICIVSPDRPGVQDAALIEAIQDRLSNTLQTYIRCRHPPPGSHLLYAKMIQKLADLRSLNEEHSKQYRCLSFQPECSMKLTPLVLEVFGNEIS
# Chain of human Peroxisome Proliferator-activated Receptor delta (PPARd), PPARD (gene 5467) (Q03181 whole entry, looked up, the tested form may be a part): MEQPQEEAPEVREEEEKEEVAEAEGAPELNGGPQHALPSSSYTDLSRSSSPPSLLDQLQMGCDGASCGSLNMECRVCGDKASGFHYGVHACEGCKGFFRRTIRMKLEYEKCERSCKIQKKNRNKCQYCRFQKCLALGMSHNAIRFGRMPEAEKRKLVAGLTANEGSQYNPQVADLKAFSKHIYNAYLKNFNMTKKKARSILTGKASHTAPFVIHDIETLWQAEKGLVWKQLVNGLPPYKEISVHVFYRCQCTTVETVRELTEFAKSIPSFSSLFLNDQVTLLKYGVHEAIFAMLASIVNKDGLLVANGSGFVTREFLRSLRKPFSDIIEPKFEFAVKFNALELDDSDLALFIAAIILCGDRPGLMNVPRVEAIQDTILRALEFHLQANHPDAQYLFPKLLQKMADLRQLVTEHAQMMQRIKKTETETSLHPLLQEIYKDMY
# Chain of human Peroxisome Proliferator-activated Receptor alpha (PPARa), PPARA (gene 5465) (Q07869 whole entry, looked up, the tested form may be a part): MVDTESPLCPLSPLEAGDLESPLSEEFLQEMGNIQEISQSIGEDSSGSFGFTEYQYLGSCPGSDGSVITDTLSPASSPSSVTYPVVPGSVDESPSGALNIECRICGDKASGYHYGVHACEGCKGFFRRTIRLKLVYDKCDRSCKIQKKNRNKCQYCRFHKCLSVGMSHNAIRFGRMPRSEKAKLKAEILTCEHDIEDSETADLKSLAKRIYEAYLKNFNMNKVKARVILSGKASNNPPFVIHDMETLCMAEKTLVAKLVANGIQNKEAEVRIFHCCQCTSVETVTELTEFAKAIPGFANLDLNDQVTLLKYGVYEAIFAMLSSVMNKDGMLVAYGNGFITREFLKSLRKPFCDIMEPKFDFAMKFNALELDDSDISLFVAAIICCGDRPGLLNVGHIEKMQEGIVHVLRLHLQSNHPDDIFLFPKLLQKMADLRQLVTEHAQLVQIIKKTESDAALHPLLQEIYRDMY
# Chain of human Retinoid X Receptor beta (RXRb), RXRB (gene 6257) (P28702 whole entry, looked up, the tested form may be a part): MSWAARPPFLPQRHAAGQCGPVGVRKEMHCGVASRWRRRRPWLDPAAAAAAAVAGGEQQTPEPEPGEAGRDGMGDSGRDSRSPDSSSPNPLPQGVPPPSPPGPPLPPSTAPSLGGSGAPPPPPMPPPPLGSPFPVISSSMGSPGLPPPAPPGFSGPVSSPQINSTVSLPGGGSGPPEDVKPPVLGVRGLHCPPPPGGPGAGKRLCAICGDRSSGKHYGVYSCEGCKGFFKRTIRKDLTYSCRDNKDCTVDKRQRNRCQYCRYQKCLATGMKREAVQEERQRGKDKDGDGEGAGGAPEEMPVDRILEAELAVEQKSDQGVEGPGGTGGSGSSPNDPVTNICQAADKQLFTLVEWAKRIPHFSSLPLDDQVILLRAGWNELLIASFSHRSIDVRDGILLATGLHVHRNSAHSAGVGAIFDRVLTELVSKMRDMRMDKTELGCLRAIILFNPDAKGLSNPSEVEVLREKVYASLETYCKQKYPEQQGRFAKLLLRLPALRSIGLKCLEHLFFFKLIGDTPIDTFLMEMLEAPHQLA
# Chain of E-selectin (Homo sapiens) (P16581 whole entry, looked up): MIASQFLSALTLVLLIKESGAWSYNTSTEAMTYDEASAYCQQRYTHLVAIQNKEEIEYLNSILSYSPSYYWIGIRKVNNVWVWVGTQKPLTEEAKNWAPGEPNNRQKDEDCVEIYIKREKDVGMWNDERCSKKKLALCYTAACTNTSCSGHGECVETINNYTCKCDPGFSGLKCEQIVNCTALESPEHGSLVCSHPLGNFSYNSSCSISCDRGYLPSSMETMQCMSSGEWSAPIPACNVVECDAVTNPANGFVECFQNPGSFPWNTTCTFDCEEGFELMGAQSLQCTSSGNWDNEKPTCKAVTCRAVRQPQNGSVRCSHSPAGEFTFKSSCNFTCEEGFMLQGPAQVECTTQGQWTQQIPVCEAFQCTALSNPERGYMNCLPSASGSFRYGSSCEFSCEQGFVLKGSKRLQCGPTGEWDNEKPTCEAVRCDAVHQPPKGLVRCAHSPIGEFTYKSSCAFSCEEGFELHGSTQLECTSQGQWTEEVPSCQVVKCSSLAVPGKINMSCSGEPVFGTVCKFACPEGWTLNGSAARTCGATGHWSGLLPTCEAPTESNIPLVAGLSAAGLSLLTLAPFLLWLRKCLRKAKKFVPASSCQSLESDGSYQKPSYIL
# Chain of Peroxisome proliferator-activated receptor gamma (Homo sapiens) (P37231 whole entry, looked up, the tested form may be a part): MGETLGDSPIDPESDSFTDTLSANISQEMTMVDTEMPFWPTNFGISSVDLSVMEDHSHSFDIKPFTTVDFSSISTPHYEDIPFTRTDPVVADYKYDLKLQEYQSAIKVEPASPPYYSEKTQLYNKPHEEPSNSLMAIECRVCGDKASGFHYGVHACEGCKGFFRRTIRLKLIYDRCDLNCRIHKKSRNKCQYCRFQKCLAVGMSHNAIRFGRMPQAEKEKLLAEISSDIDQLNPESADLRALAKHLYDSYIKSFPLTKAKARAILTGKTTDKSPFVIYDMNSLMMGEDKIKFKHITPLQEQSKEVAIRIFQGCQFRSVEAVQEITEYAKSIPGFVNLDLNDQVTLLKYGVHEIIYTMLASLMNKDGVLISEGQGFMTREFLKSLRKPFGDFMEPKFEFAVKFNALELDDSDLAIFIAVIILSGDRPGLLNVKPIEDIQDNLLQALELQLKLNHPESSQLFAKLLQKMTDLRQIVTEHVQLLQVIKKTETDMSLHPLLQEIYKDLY
# Chain of human Thyroid Receptor alpha (THRa1), THRA (gene 7067) (P10827 whole entry, looked up, the tested form may be a part): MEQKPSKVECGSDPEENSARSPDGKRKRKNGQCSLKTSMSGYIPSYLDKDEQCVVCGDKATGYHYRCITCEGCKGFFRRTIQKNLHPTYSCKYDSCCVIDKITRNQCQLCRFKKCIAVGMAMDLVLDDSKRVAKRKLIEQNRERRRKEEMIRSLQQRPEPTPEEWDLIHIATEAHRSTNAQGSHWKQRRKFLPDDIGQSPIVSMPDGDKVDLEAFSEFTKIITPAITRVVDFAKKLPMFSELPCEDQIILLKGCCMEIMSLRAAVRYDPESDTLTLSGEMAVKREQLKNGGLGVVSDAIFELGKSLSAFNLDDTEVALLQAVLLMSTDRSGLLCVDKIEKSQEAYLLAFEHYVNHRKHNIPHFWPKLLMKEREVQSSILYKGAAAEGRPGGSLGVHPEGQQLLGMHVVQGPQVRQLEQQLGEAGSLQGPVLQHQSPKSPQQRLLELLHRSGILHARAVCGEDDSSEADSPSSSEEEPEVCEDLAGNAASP
smiles,measurement,setting,value
CCn1nc(C)c2c1C(=O)NCC(c1ccc(O)cc1)=N2,outcome,[1],inactive
same,outcome,[2],inactive
same,AC50,[3],20 µM (active)
same,AC50,[4],8.02 µM (active)
same,outcome,[5],inactive
same,outcome,[6],inactive
same,outcome,[7],inactive
same,outcome,[8],inactive
same,outcome,[9],inactive
same,outcome,[10],inactive
same,outcome,[11],inactive
same,outcome,[12],inactive
OCc1c[nH]c2ccccc12,outcome,[1],inactive
same,outcome,[13],inactive
same,AC50,[3],9.76 µM (active)
same,AC50,[4],7.94 µM (active) [middle of 5 runs]
same,AC50,[5],1.89 µM (active) [middle of 5 runs]
same,outcome,[14],inactive
same,outcome,[15],inactive
same,outcome,[16],inactive
same,outcome,[17],inactive
same,AC50,[6],9.59 µM (active)
same,outcome,[6],inactive
same,outcome,[7],inactive
same,AC50,[8],24.6 µM (active)
same,outcome,[9],inactive
same,outcome,[10],inactive
same,outcome,[12],inactive
same,outcome,[18],inactive
CC(=O)c1ccccc1,outcome,[1],inactive
same,outcome,[2],inactive
same,outcome,[3],inactive
same,outcome,[4],inactive
same,outcome,[17],inactive
same,outcome,[7],inactive
same,outcome,[8],inactive
same,outcome,[9],inactive
same,outcome,[10],inactive
same,outcome,[11],inactive
same,outcome,[19],inactive
same,outcome,[12],inactive
CCCCN1C(=O)[C@@H]([C@H](O)C2CCCCC2)NC(=O)C12CCN(Cc1ccc(Oc3ccc(C(=O)O)cc3)cc1)CC2,outcome,[1],inactive
same,outcome,[13],inactive
same,outcome,[2],inactive
same,AC50,[3],28.2 µM (active)
same,outcome,[4],inactive
same,outcome,[5],inactive
same,outcome,[8],inactive
same,outcome,[9],inactive
same,AC50,[20],14.9 µM (active)
same,outcome,[10],inactive
same,outcome,[12],inactive
O=C(O)c1cccc(C[C@@H]2COc3ccc(OCc4nc5cc(F)ccc5s4)cc3[C@@H]2O)c1,outcome,[1],inactive
same,outcome,[3],inactive
same,outcome,[5],inactive
same,outcome,[17],inactive
same,outcome,[6],inactive
same,outcome,[8],inactive
same,outcome,[9],inactive
same,outcome,[20],inactive
same,outcome,[10],inactive
same,outcome,[11],inactive
same,outcome,[12],inactive
CCCOc1ccc(S(=O)(=O)N2CCN(CC)CC2)cc1-c1nc2c(CC)n(Cc3ccccn3)nc2c(=O)[nH]1,outcome,[13],inactive
same,outcome,[2],inactive
same,outcome,[3],inactive
same,AC50,[4],7.76 µM (active)
same,AC50,[5],1.17 µM (active)
same,outcome,[14],inactive
same,outcome,[17],inactive
same,outcome,[6],inactive
same,outcome,[8],inactive
same,outcome,[9],inactive
same,outcome,[10],inactive
same,outcome,[11],inactive
same,outcome,[19],inactive
same,outcome,[12],inactive
same,outcome,[18],inactive
CCCCCCCC1CCC(=O)O1 (centres undefined),outcome,[1],inactive
same,outcome,[3],inactive
same,outcome,[4],inactive
same,outcome,[5],inactive
same,outcome,[14],inactive
same,outcome,[16],inactive
same,outcome,[17],inactive
same,outcome,[6],inactive
same,outcome,[8],inactive
same,outcome,[9],inactive
same,outcome,[10],inactive
same,outcome,[12],inactive
Cn1c(=O)c2[nH]cnc2n(C)c1=O,outcome,[1],inactive
same,outcome,[3],inactive
same,outcome,[4],inactive
same,outcome,[5],inactive
same,outcome,[16],inactive
same,outcome,[17],inactive
same,outcome,[8],inactive
same,outcome,[9],inactive
same,outcome,[10],inactive
same,outcome,[11],inactive
same,outcome,[12],inactive
NC(=O)N1c2ccccc2C=Cc2ccccc21,outcome,[2],inactive
same,outcome,[3],inactive
same,outcome,[4],inactive
same,outcome,[5],inactive
same,outcome,[14],inactive
same,outcome,[17],inactive
same,outcome,[7],inactive
same,outcome,[8],inactive
same,outcome,[9],inactive
same,outcome,[20],inactive
same,outcome,[10],inactive
same,outcome,[11],inactive
same,outcome,[12],inactive
